Laboratory results taken from PubChem BioAssay (NCI).
Compounds without any hit were thinned out: in the full panel of roughly 83,000, 20% have a hit.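 Percent growth is the endpoint: 0 to 100 indicates growth inhibition (40 means 60% inhibition), 0 means no net growth, and negative values indicate cell death.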 Values without a mark were called inactive. Calls of active or inactive are those of the source. Rule for the calls: active = growth percent below 10; inactive = the rest.

test system: COLO 205 colon; experiment: NCI-60 one-dose screen, 48 h (100 = growth as untreated, 0 = no growth, -100 = all killed); details: 10 µM

Compound | growth
C=C1CCC2C3(C)COC(c4cc(F)cc(F)c4)OC3CCC2(C)C1C/C=C1/C(=O)OCC1O (stereo not given) | -68% (active)
Cc1cc(C(F)(F)F)ccc1C(=O)Nc1sc2c(c1C#N)CCC(=O)C2 | -94.4% (active)
N#Cc1c(Cl)nc(SCc2ccc(F)cc2)nc1-c1ccc(F)cc1 | 120%

test system: DU-145 prostate; experiment: as above; details: 10 µM

Compound | growth
COc1ccc(N2N=C(c3ccc4c(c3)OCCO4)CC2c2cccc(NC(=O)CCCNS(=O)(=O)c3ccc(F)cc3)c2)cc1 (stereo not given) | 91.5%
COc1cc(/C=N/NC(=O)c2ccc3nc(-c4ccc(Cl)cc4)[nH]c3c2)cc(OC)c1OC | -28.7% (active)
O=C(N=Nc1c(O)[nH]c2ccc(Br)cc12)c1ccc2nc(-c3ccccc3)[nH]c2c1 | -60.5% (active)
COc1ccccc1[C@H]1C(C(=O)c2ccc(Cl)cc2)C2(N[C@@H]1c1ccccc1)C(=O)Nc1ccc(Cl)cc12 (stereo not given in full) | 10.5%
O=c1cc(-c2ccccc2)oc2cc(OCCCNCc3ccccc3)cc(O)c12 | 13.2%
O=C1Nc2cc(-c3ccc(NC(=O)c4cccs4)cc3)ccc2/C1=C/c1ccc[nH]1 | 32.7%
O=C(c1ccc(O)cc1)C1[C@H](c2ccc(Br)cc2)[C@@H](c2ccccc2)NC12C(=O)Nc1ccccc12 (stereo not given in full) | 49.1%
C=C1CCC2C3(C)COC(c4ccccc4F)OC3CCC2(C)C1C/C=C1/C(=O)OCC1O (stereo not given) | -27.8% (active)
C=C1CCC2C3(C)COC(c4c(F)cccc4F)OC3CCC2(C)C1C/C=C1/C(=O)OCC1O (stereo not given) | -60.3% (active)
COc1cccc(/C=C2\N=C(C)N(CCc3ccc(S(N)(=O)=O)cc3)C2=O)c1 | 112%
C=C1CCC2C3(C)COC(c4cccc(F)c4)OC3CCC2(C)C1CC(O)C1=CCOC1=O (stereo not given) | 72.8%
Cn1cc(-c2cc(N)n3nc(-c4c[nH]c5ccc(Br)cc45)cc3n2)c2cccnc21 | -92.5% (active)
C=C1CCC2C3(C)COC(c4c(F)cccc4F)OC3CCC2(C)C1CC(O)C1=CCOC1=O (stereo not given) | 68.1%
Brc1ccc(/C=C/c2n(Cc3ccc4ccccc4c3)c3ccccc3[n+]2Cc2ccc3ccccc3c2)cc1 | 3.53% (active)
O=C(Nc1ccc(I)cc1)Nc1nc2ccc([N+](=O)[O-])cc2s1 | -100% (active)
O=C(N/N=C/c1ccc(B(O)O)o1)c1[nH]c2ccc(Br)cc2c1-c1ccccc1 | 40.9%
CONC[C@]1(C)C=C2C(=O)[C@](C)(O)C3(CC3)C(C)=C2[C@H]1O | 2.57% (active)
O=C(Nc1cccc(-c2cn(-c3ccc4oc(=O)ccc4c3)nn2)c1)Nc1cc(C(F)(F)F)cc(C(F)(F)F)c1 | 30.2%
CCCCCCCCCCCCCCCCCCCC(=O)NCCc1c[nH]c2ccc(OC(=O)CCCC(=O)OCCOOCCOOCCOOCCOOCCOOCCOOCCOOCCOOCCOOCCOOCCOOCCOC)cc12 | 39.8%

Compound | growth
COc1ccc(/C(C)=N/N=C2C(=O)N(C)c3ccc(Br)cc32)cc1S(N)(=O)=O | 86.1%
N#Cc1c(NC(=O)c2ccc(C(F)(F)F)cc2C(F)(F)F)sc2c1CCC(=O)C2 | 23.9%
CNCc1cccc2c1OCCCCCC[C@@](C)(O)CC1(CC1)S(=O)(=O)c1ccc(cc1)-c1cnc(N)c(n1)C(=O)N2 | -84.5% (active)
COc1cc(OC(F)(F)F)ccc1C(=O)Nc1sc2c(c1C#N)CCC(=O)C2 | 103%
Nc1n[nH]c2cccc(C#Cc3cccc(NC(=O)Nc4cc(C(F)(F)F)cc(C(F)(F)F)c4)c3)c12 | 7.02% (active)
N#Cc1c(-c2ccc(F)cc2)nc(SCc2ccc([N+](=O)[O-])cc2)nc1N1CCOCC1 | 73.3%
CC1=N/C(=C\c2ccc(N(C)C)cc2)C(=O)N1CCc1ccc(S(N)(=O)=O)cc1 | 112%
CN(CCF)c1ccc(/C=C/C(=O)c2ccc(N)cc2O)cc1 | 69.6%
O=C(c1ccc(Cl)cc1)C1[C@H](c2ccccc2Br)[C@@H](c2ccccc2)NC12C(=O)Nc1ccccc12 (stereo not given in full) | 17.6%
O=C(Nc1cc(Cl)cc(Cl)c1)Nc1cc(Cl)cc(Cl)c1 | 15.2%
O=C(c1ccc(O)cc1)C1[C@H](c2ccc(Br)cc2)[C@@H](c2ccccc2)NC12C(=O)Nc1ccc(Br)cc12 (stereo not given in full) | 9.58% (active)
COc1ccccc1[C@H]1C(C(=O)c2ccc(O)cc2)C2(N[C@@H]1c1ccccc1)C(=O)Nc1ccc(Br)cc12 (stereo not given in full) | 56%
CN1CCN(c2ccc(C(=O)/C=C/c3ccc(C#N)cc3)cc2)CC1 | 82.1%
CC(C)(C)Nc1nc2cc(Cl)c(Cl)cc2nc1S(C)(=O)=O | 57.2%
COc1cc(/C=C/C(=O)c2cc(OC)c(OC)c(OC)c2)ccc1Oc1nc(Nc2ccc(F)cc2)nc(N(C)C)n1 | -35.8% (active)
C=C1CCC2C3(C)COC(c4cc(F)cc(F)c4)OC3CCC2(C)C1C/C=C1/C(=O)OCC1O (stereo not given) | -52.9% (active)
Cc1cc(C(F)(F)F)ccc1C(=O)Nc1sc2c(c1C#N)CCC(=O)C2 | 20.3%
N#Cc1c(Cl)nc(SCc2ccc(F)cc2)nc1-c1ccc(F)cc1 | 92.5%
